# Screening data deposited in PubChem BioAssay by National Center for Advancing Translational Sciences (NCATS).
# NPC1 prom act = activators of NPC1 promoter | Huh7 NPC1 promoter luciferase reporter, 24 h | Potency, µM (doses to about 9.22 µM), inactives show at the highest dose activation, actives largely listed as activators | 320,000 compounds, 2.4% hits | AID 485313; note: % of control where 0% means no effect; nearly all actives have a fitted effect of over 60% in size
#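 In 1536-well qHTS, Huh7 cells harboring an NPC1 promoter–luciferase construct received compound for 24 h; activation was quantified by luminescence following luciferase reagent addition.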
# Rab9 promoter act = Rab9 promoter activation | AID 485297 | Huh7 Rab9 promoter-luciferase reporter, luminescence, 24 h | Potency, µM (highest dose often 9.22 µM), for inactives: top-dose activation, negative = inhibition, most hits filed as activators | 320,000 compounds, 2.8% hits; note: % of control where 0% means no effect; nearly all actives have a fitted effect of over 60% in size
#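 Using Huh7 cells stably transfected with Rab9 promoter–luciferase, compounds were incubated 24 h at 37 °C, 5% CO2; luciferase luminescence was read 10 min after reagent addition.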
# SMN2 splice up = SMN2 splice variant enhancement; HEK293 SMN2-luciferase splicing reporter, luminescence, 30-36 h; Potency, µM (series often up to 46.1 µM), without a hit: top-dose activity change, positive = activation, most hits filed as activators; 210,000 compounds, 2.8% hits; note: % of control where 0% means no effect; nearly all actives have a fitted effect of over 55% in size
#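 HEK293 cells carry an SMN2 minigene-luciferase reporter in which exon 7 inclusion puts luciferase in frame. Cells were seeded at 2000 cells/well, attached for 10-12 hours, then exposed to compounds for 30-36 hours at 37C before ONE-Glo luminescence.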
# FLuc modulator = inhibits or activates purified firefly luciferase, miR-21 counter-screen; AID 588342; 360,000 compounds, 6.9% hits; Potency, µM (doses to about 57.5 µM), without a hit: top-dose activity change, negative = inhibition, most hits filed as inhibitors; P08659; purified FLuc, Km substrates, luminescence inhibition;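 note: plate controls were vehicle for no effect and reference inhibitor for full effect; nearly all actives have a fitted effect of over 55% in size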
# Target sequence (P08659 whole entry, looked up): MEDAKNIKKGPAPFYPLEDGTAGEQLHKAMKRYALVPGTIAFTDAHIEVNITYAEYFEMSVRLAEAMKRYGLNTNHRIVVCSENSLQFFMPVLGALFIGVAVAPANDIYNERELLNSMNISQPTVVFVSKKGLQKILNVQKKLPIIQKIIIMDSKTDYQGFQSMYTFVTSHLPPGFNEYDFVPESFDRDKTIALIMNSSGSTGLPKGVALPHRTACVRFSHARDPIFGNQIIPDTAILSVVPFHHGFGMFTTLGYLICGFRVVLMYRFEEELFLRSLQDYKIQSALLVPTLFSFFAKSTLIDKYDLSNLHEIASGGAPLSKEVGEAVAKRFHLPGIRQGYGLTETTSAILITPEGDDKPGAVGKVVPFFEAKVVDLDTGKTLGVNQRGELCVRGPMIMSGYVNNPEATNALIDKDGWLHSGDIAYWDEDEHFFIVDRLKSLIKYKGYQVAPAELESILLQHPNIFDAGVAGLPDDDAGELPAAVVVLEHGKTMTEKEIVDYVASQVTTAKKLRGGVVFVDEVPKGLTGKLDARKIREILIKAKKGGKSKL
#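 Purified P. pyralis luciferase, 10 nM final, with Km-level 10 uM D-luciferin and 10 uM ATP in 50 mM Tris acetate pH 7.5, 10 mM Mg acetate, 0.01% Tween-20, 0.05% BSA; 6-point qHTS titration about 60 µM downward; luminescence read.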
# Luc counter = blocks Kinase-Glo luciferase, a counter-screen artifact; Potency, µM (top dose mostly 38.3 µM), for the others: at the top dose activity change, negative = inhibition, most hits filed as inhibitors; Q27757; 200,000 compounds, 0.28% hits; Kinase-Glo luciferase, ATP luminescence, 8 min; note: % is set by controls: 0 for no effect and ±100 for the full control effect; nearly all actives have a fitted effect of over 60% in size
#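 Inhibition of Kinase-Glo luciferase light generation was assessed at 10 uM ATP in pH 7.2 imidazole buffer, with luminescence measured after eight minutes at ambient temperature.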
# * = called active by the depositor; ? = inconclusive; nt = not tested or not shown; [ ] = remark or other dose. This is a sample that favours compounds with a hit; in the whole collection about 7.3% have one here. Calls come from the whole dose curve; as a rule, active = well fitted curve in the direction sought with a large enough effect; inconclusive = small, poorly fitted or top-dose-only effect, or another doubt; inactive = no such curve, though single readings can be large; an effect the other way counts as inactive or inconclusive. Potency is the fitted concentration of half-maximal effect.
SMILES,NPC1 prom act,Rab9 promoter act,SMN2 splice up,FLuc modulator,Luc counter
CCOc1ccc2nc(N3CCC(C(=O)Nc4c(C)cccc4C)CC3)sc2c1,nt,nt,-4%,-13%,nt
CCC1C/C(=C/c2ccco2)C(=O)/C(=C/c2ccco2)C1 (centres undefined),1%,3%,-9%,-8%,0%
CC1(C(=O)OCC(=O)Nc2ccccc2)CC1(Cl)Cl (centres undefined),?,?,-11%,17µM*,-1%
Cc1ccc(C)c(Nc2c(F)c(F)c(F)c(F)c2C(=O)O)c1,0%,-2%,-2%,15µM*,3%
Cc1ccc(NC(=O)c2cccnc2)cc1C,28%,?,nt,?,nt
Oc1ccc(/C=N/N=C/c2ccc(O)c(O)c2)cc1O,-6%,-2%,nt,15µM*,nt
CN1/C(=C\C(=O)c2cccs2)Sc2ccccc21,?,3.5µM*,nt,1.5µM*,nt
COc1ccc(/C=C2/SC(=S)N(CCCC(=O)Nc3ccccc3C(=O)O)C2=O)cc1,-20%,-8%,nt,27µM*,nt
CCOC(=O)c1[nH]c2ccccc2c1NC(=O)c1ccccc1F,nt,nt,-3%,-7%,nt
CCN(CC)c1ccc(/C=N/Nc2nc3ccccc3[nH]2)c(O)c1,-30%,-28%,-73%,7.6µM*,14%
O=C(Nc1ccc(N=Nc2ccccc2)cc1)c1ccccc1Cl,1.8µM*,2.5µM*,11µM*,3.8µM*,4%
O=C(O)/C=C/C(=O)Nc1ccc2c(c1)C(=O)c1ccccc1C2=O,5%,13%,nt,17µM*,nt
Cc1ccc(CNc2nc3ccccc3n2C)o1,?,2µM*,nt,?,nt
C/C(=N\NC(=O)c1c(C)nc2ccccn12)c1ccco1,?,2.5µM*,10µM*,?,-30%
COc1ccc(/C=N/Nc2ccc(C(=O)O)cc2)c(OC)c1OC,2.8µM*,3.2µM*,nt,15µM*,nt
CC1CCc2c(sc(/N=C/N(C)C)c2C#N)C1 (centres undefined),24%,4.5µM*,25%,15µM*,1%
O=C(CCc1ccccc1)NCCc1csc(-c2cccc(F)c2)n1,nt,nt,nt,0%,nt
CCOc1ccc(-c2cccc(NS(=O)(=O)c3ccc([N+](=O)[O-])cc3)c2)nn1,3%,-1%,nt,5%,nt
COc1ccc(NC(=O)CC2C(=O)N(c3ccccc3)C(=O)N2Cc2cccnc2)cc1 (centres undefined),nt,nt,nt,-3%,nt
NC(=O)c1cccc(-c2noc(-c3ccccc3F)n2)c1,0.89µM*,0.79µM*,nt,2.7µM*,nt
COc1cc(Cl)c(C)cc1NC(=O)c1sc2nc3n(c(=O)c2c1C)CCCCC3,nt,nt,nt,-1%,nt
FC(F)(F)c1cc(NC(=S)Nc2ccc3ccccc3c2)cc(C(F)(F)F)c1,nt,nt,4%,nt,0%
Cc1cc(C(=O)Nc2ccc(Cl)cc2)c(C)n1Cc1cccs1,0.71µM*,0.32µM*,nt,0.6µM*,nt
Cc1cccc(C(=O)n2c(=S)nc3ccccn32)c1,0.56µM*,0.45µM*,4.5µM*,0.48µM*,14µM*
O=C(N=C1N=C2C=CC(Br)=CN2Cc2ccccc21)c1ccc([N+](=O)[O-])cc1[N+](=O)[O-],3.5µM*,3.5µM*,nt,12µM*,nt
SMILES,NPC1 prom act,Rab9 promoter act,SMN2 splice up,FLuc modulator,Luc counter
COc1ccccc1N1CCN(C(=O)CNC(=O)c2ccc(Cl)cc2Cl)CC1,17%,16%,nt,24µM*,nt
CCOc1cc(-c2nc(-c3ccccc3OC)no2)cc(OCC)c1OCC,0%,-4%,?,3%,-2%
COc1cc(C(=S)N2CCOCC2)ccc1OC(=O)c1ccccc1,-1%,-2%,nt,4%,nt
Cc1cccc(-c2cc(NC(=O)C(C)(C)C)n(-c3ccccc3)n2)c1,nt,nt,nt,21µM*,nt
COc1ccc(CNC(=O)Cc2coc3ccc(C)cc23)cc1,nt,nt,-9%,?,nt
Cc1ccc(-n2c(C)cc(/C=N/NC(=O)CC3(C)OCCO3)c2C)cc1,-1%,-1%,-50%,24µM*,0%
Cc1cc([N+](=O)[O-])ccc1NC(=O)c1ccco1,-4%,1%,nt,0%,-1%
O=C(COc1ccccc1)OCC(=O)N1CCCc2ccccc21,-2%,1%,nt,1%,nt
CCc1ccc(CNC(=O)c2cnc3sc4cc(OC)ccc4n3c2=O)cc1,nt,nt,4%,3%,nt
CCOc1ccc(NC(=O)CSc2nnc(-c3ccc(OCC)cc3)o2)cc1,nt,nt,nt,-2%,nt
C/C(=N\Nc1ccc(C(=O)O)cc1)c1nc2ccccc2n1C,0.56µM*,1.1µM*,10µM*,11µM*,1%
COc1ccc(-c2cc(C(=O)Nc3c(C)n(C)n(-c4ccccc4)c3=O)c3ccccc3n2)cc1OC,-1%,1%,nt,21µM*,nt
COc1cc2nncc(SCc3ccc(Cl)c(Cl)c3)c2cc1OC,nt,nt,-5%[9.22 µM],nt,-1%[7.66 µM]
O=C(Nc1nc2cc3c(cc2s1)OCCO3)c1cccs1,?,0.11µM*,nt,0.21µM*,nt
COCCNC(=O)c1nc2ccccc2s1,0%,26%,14%,17µM*,-2%
CCC(C(=O)NCc1ccccc1Cl)n1c(=O)c2cccn2c2ccccc21 (centres undefined),nt,nt,nt,-19%,nt
C(=N\Nc1nc2ccccc2s1)/c1ccco1,2.2µM*,1.3µM*,1.6µM*,1.2µM*,4%
c1ccc(COc2ccc(OCCCN3CCCC3)cc2)cc1,1µM*,0.63µM*,6.3µM*,3.4µM*,2%
O=C(Nc1cccnc1)c1cc(-c2ccccc2)on1,1%,-8%,0%,4.8µM*,-9%
O=C(CSc1c2c(nc3ccccc13)CCC2)Nc1ccc(F)cc1,nt,nt,-14%,-1%,nt
CCOc1ccccc1N(CC(=O)NCCSc1ccccc1)S(=O)(=O)c1ccccc1,nt,nt,6%,-7%,nt
Nc1nc2ccccc2cc1-c1cccs1,4.5µM*,?,nt,11µM*,nt
COCCCNC(=O)C1CCN(c2cc(C)nc3c(-c4ccc(Cl)cc4)c(C)nn23)CC1,nt,nt,-12%,6%,nt
COc1ccc(-c2cc(-c3ccc(OC)c(OC)c3)n[nH]2)c(O)c1,?,?,22µM*,5.4µM*,-12%
CCS(=O)(=O)c1ccc2oc(Nc3ccccc3C)nc2c1,3.5µM*,3.5µM*,?,13µM*,?
SMILES,NPC1 prom act,Rab9 promoter act,SMN2 splice up,FLuc modulator,Luc counter
CCC[C@H](N[C@@H](C)C(=O)N1[C@@H]2CCCC[C@H]2C[C@H]1C(=O)O)C(=O)OCC,nt,nt,nt,nt,3%[39.9 µM]
CS(=O)(=O)c1ccc(C(=O)Nc2ccc(N3CCCCC3)cc2)c(Cl)c1,-4%,-3%,4%,-6%,-2%
CCN(CC)c1ccc(NC2=C(Cl)C(=O)c3ccccc3C2=O)cc1,-38%,-35%,-109%,12µM*,?
Fc1ccc(-n2nnc(-c3cccnc3Cl)n2)cc1,1.6µM*,0.35µM*,nt,2.4µM*,nt
COc1ccc(NC(=O)Cn2cc(C(=O)c3ccccc3OC)c(=O)c3ccc(C)nc32)cc1OC,nt,nt,nt,-9%,nt
Cc1ccc2nc3ccc(N4CCCCCCC4)nn3c(=O)c2c1,?,?,?,5.4µM*,-10%
c1ccc(-c2nc(C3CCCCC3)no2)cc1,12%,7%,24%,17µM*,-3%
